Out of some 5,500 compounds screened, about 2,000 (36%) were called active. Inconclusive results (about 18%) are left out. Cut-off read from the data, not from the text of the source: active = normalized growth mostly below about 0.91 (no sharp cut-off); inconclusive = no clear call, values can overlap the other calls; inactive = mostly above about 0.92. The list shows a part of the results.
Experiment: chemical genetic growth profiling, strain panel (AID 1159580);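 note: tested at 20 µM; growth read once vehicle control cultures reached saturation at 30 °C; 1 = growth at the plate median or of vehicle wells; lower values mean less growth of the strain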
Conditions: growth OD

Measured: normalized growth

COc1c(C)c2c(c(C)c1Cl)Oc1c(Cl)c(OC)c(Cl)c(C)c1C(=O)O2
inactive: S. cerevisiae deletion strains, locus YAL013W, strain DEP1, active compounds read low 0.992 | S. cerevisiae deletion strains, locus YBR021W, strain FUR4, active compounds read low 1.05 | S. cerevisiae deletion strains, locus YBR229C, strain ROT2, active compounds read low 1.01 | S. cerevisiae deletion strains, locus YCL029C, strain bik1, active compounds read low 1.02 | S. cerevisiae deletion strains, locus YDL035C, strain GPR1, active compounds read low 1.01 | S. cerevisiae deletion strains, locus YDL074C, strain BRE1, active compounds read low 1 | S. cerevisiae deletion strains, locus YDL101C, strain DUN1, active compounds read low 1.01 | S. cerevisiae deletion strains, locus YDL134C, strain PPH21, active compounds read low 1.01 | S. cerevisiae deletion strains, locus YDL185W, strain tfp1, active compounds read low 1.02 | S. cerevisiae deletion strains, locus YDL192W, strain arf1, active compounds read low 1.02 | S. cerevisiae deletion strains, locus YDR101C, strain arx1, active compounds read low 1.01 | S. cerevisiae deletion strains, locus YDR150W, strain NUM1, active compounds read low 1.02 | S. cerevisiae deletion strains, locus YDR162C, strain NBP2, active compounds read low 0.987 | S. cerevisiae deletion strains, locus YDR318W, strain mcm21, active compounds read low 1.03 | S. cerevisiae deletion strains, locus YDR388W, active compounds read low 1.01 | S. cerevisiae deletion strains, locus YDR502C, strain sam2, active compounds read low 1.01 | S. cerevisiae deletion strains, locus YEL061C, strain CIN8, active compounds read low 1.01 | S. cerevisiae deletion strains, locus YER110C, active compounds read low 1.02 | S. cerevisiae deletion strains, locus YER155C, strain BEM2, active compounds read low 1.01 | S. cerevisiae deletion strains, locus YER167W, strain BCK2, active compounds read low 1.03 | S. cerevisiae deletion strains, locus YGL078C, strain dbp3, active compounds read low 1.01 | S. cerevisiae deletion strains, locus YGL086W, strain mad1, active compounds read low 1.02 | S. cerevisiae deletion strains, locus YGL248W, strain PDE1, active compounds read low 1.02 | S. cerevisiae deletion strains, locus YGR078C, strain PAC10, active compounds read low 1.01 | S. cerevisiae deletion strains, locus YGR135W, strain pre9, active compounds read low 1 | S. cerevisiae deletion strains, locus YGR229C, strain SMI1, active compounds read low 0.991 | S. cerevisiae deletion strains, locus YGR252W, strain gcn5, active compounds read low 1.05 | S. cerevisiae deletion strains, locus YHR030C, strain SLT2, active compounds read low 1.02 | S. cerevisiae deletion strains, locus YHR079C, strain IRE1 (second series), active compounds read low 1.03 | S. cerevisiae deletion strains, locus YHR094C, strain hxt1, active compounds read low 1.01 | S. cerevisiae deletion strains, locus YHR129C, strain ARP1, active compounds read low 1.02 | S. cerevisiae deletion strains, locus YHR200W, strain rpn10, active compounds read low 1.02 | S. cerevisiae deletion strains, locus YIL066C, strain RNR3, active compounds read low 1 | S. cerevisiae deletion strains, locus YIL073C, strain SPO22, active compounds read low 1.08 | S. cerevisiae deletion strains, locus YIL125W, strain kgd1, active compounds read low 1.02 | S. cerevisiae deletion strains, locus YIR030C, strain dcg1, active compounds read low 1.01 | S. cerevisiae deletion strains, locus YJL095W, strain BCK1, active compounds read low 1.02 | S. cerevisiae deletion strains, locus YJL134W, strain LCB3, active compounds read low 1.01 | S. cerevisiae deletion strains, locus YJL168C, strain set2, active compounds read low 1.01 | S. cerevisiae deletion strains, locus YJL187C, strain SWE1 (second series), active compounds read low 1.01 | S. cerevisiae deletion strains, locus YJR043C, strain POL32, active compounds read low 1.04 | S. cerevisiae deletion strains, locus YJR075W, strain HOC1, active compounds read low 1.01 | S. cerevisiae deletion strains, locus YKL009W, strain mrt4, active compounds read low 1.03 | S. cerevisiae deletion strains, locus YKL068W, active compounds read low 1.01 | S. cerevisiae deletion strains, locus YKL085W, strain MDH1 (second series), active compounds read low 1.02 | S. cerevisiae deletion strains, locus YKL085W, strain MDH1, active compounds read low 1.02 | S. cerevisiae deletion strains, locus YKL190W, strain CNB1, active compounds read low 1.01 | S. cerevisiae deletion strains, locus YKR001C, strain vps1, active compounds read low 1.03 | S. cerevisiae deletion strains, locus YLR039C, strain RIC1, active compounds read low 1.06 | S. cerevisiae deletion strains, locus YLR058C, strain SHM2, active compounds read low 1.02 | S. cerevisiae deletion strains, locus YLR102C, strain apc9, active compounds read low 1.01 | S. cerevisiae deletion strains, locus YLR262C, strain YPT6, active compounds read low 1.02 | S. cerevisiae deletion strains, locus YLR268W, strain sec22, active compounds read low 0.997 | S. cerevisiae deletion strains, locus YLR330W, strain CHS5, active compounds read low 1.02 | S. cerevisiae deletion strains, locus YLR342W, strain FKS1 (second series), active compounds read low 1.08 | S. cerevisiae deletion strains, locus YLR371W, strain rom2, active compounds read low 1.02 | S. cerevisiae deletion strains, locus YLR418C, strain cdc73, active compounds read low 0.989 | S. cerevisiae deletion strains, locus YML016C, strain PPZ1, active compounds read low 1.01 | S. cerevisiae deletion strains, locus YML032C, strain rad52, active compounds read low 1.03 | S. cerevisiae deletion strains, locus YML124C, strain tub3, active compounds read low 1.01 | S. cerevisiae deletion strains, locus YMR078C, strain ctf18, active compounds read low 1.02 | S. cerevisiae deletion strains, locus YMR223W, strain ubp8, active compounds read low 1.03 | S. cerevisiae deletion strains, locus YMR263W, strain SAP30, active compounds read low 1.01 | S. cerevisiae deletion strains, locus YMR307W, strain GAS1, active compounds read low 1.06 | S. cerevisiae deletion strains, locus YNL067W, strain RPL9B, active compounds read low 1.01 | S. cerevisiae deletion strains, locus YNL128W, strain TEP1, active compounds read low 0.967 | S. cerevisiae deletion strains, locus YNL153C, strain GIM3, active compounds read low 1 | S. cerevisiae deletion strains, locus YNL233W, strain BNI4, active compounds read low 1.02 | S. cerevisiae deletion strains, locus YNL250W, strain rad50, active compounds read low 1.01 | S. cerevisiae deletion strains, locus YNL271C, strain bni1, active compounds read low 1.01 | S. cerevisiae deletion strains, locus YNL298W, strain CLA4, active compounds read low 1.03 | S. cerevisiae deletion strains, locus YNL307C, strain MCK1, active compounds read low 1.03 | S. cerevisiae deletion strains, locus YNL322C, strain KRE1, active compounds read low 1 | S. cerevisiae deletion strains, locus YNR052C, strain pop2, active compounds read low 1.02 | S. cerevisiae deletion strains, locus YOL006C, strain TOP1, active compounds read low 1.1 | S. cerevisiae deletion strains, locus YOL012C, strain htz1 0.785 | S. cerevisiae deletion strains, locus YOL147C, strain pex11, active compounds read low 1.01 | S. cerevisiae deletion strains, locus YOR061W, strain CKA2, active compounds read low 1.01 | S. cerevisiae deletion strains, locus YOR069W, strain VPS5, active compounds read low 1.02 | S. cerevisiae deletion strains, locus YOR136W, strain idh2, active compounds read low 1.02 | S. cerevisiae deletion strains, locus YOR144C, strain elg1, active compounds read low 1.01 | S. cerevisiae deletion strains, locus YOR184W, strain ser1, active compounds read low 1.05 | S. cerevisiae deletion strains, locus YOR316C, strain cot1, active compounds read low 1.02 | S. cerevisiae deletion strains, locus YPL055C, strain LGE1, active compounds read low 0.99 | S. cerevisiae deletion strains, locus YPL241C, strain CIN2, active compounds read low 1 | S. cerevisiae deletion strains, locus YPR119W, strain clb2, active compounds read low 1 | S. cerevisiae deletion strains, locus YPR141C, strain kar3, active compounds read low 1.01 | S. cerevisiae deletion strains, locus YPR163C, strain tif3, active compounds read low 1.03 | S. cerevisiae deletion strains, locus YPR167C, strain met16, active compounds read low 1.01 | S. cerevisiae deletion strains, strain wtn01, active compounds read low 1.01 | S. cerevisiae strains, strain wild type, active compounds read low 1
